# Screening data (PubChem)
# Sm TGR block – qHTS Assay for the Inhibitors of Schistosoma Mansoni Peroxiredoxins | Potency, µM (doses to about 114 µM), inactives show at the top dose activity change, negative = inhibition, actives largely listed as inhibitors | 360,000 compounds, 3% hits | purified TGR, DTNB reduction, TNB absorbance 405 nm | AID 485364, 2010; note: potency is the fitted concentration of half-maximal effect; % is set by controls: 0 for no effect and ±100 for the full control effect; nearly all actives have a fitted effect of over 60% in size
#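 TGR 20 nM + NADPH 100 uM (dispensed conc.), cpd preinc 15 min RT; start with NADPH (500 uM addition) then DTNB (15 mM addition). Kinetic TNB absorbance, 405 nm filter. Four-parameter Hill fit across titration.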
# HCMV antiviral – qHTS Assay for inhibitors of the human cytomegalovirus (HCMV); HFF cells, HCMV-luciferase reporter, 72 h; active compounds read low; activity change, negative = inhibition, % at 57.5 µM; 410,000 compounds, 4.5% hits; AID 1259415, 2018; in the data active = activity change below about -60%; inconclusive = no clear call, values can overlap the other calls; inactive = above about -39%; note: % is set by controls: 0 for no effect and ±100 for the full control effect
#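 Cell-based, HFFs, 1000 cells/well, 16 h 37C; cpds in DMSO + HCMV-luc, MOI 1 PFU/cell; 72 h 37C; OneGlo luminescence after 5 min RT; norm. to buffer vs Salinomycin 10uM.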
# SARS PLpro yeast – qHTS of Yeast-based Assay for SARS-CoV PLP; S. cerevisiae expressing SARS-CoV PLpro, growth rescue; 330,000 compounds, 0.19% hits; Potency, µM (series often up to 32.9 µM), for the others: top-dose activity, positive = growth rescue, actives largely listed as activators; calls by dose curve; note: potency is the fitted concentration of half-maximal effect; 0% is about no effect; nearly all actives have a fitted effect of over 55% in size
# Pf growth 96h – Primary qHTS for delayed death inhibitors of the malarial parasite plastid, 96 hour incubation | P. falciparum luciferase reporter growth, 96 h | Potency, µM (highest dose often 28.7 µM), without a hit: at the top dose activity change, negative = inhibition, actives largely listed as inhibitors | 320,000 compounds, 6.9% hits | AID 504834, 2011; note: potency is the fitted concentration of half-maximal effect; % is set by controls: 0 for no effect and ±100 for the full control effect
#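 Compounds incubated with erythrocytes infected by luciferase-expressing P. falciparum (2% hematocrit, 0.05% parasitemia final) for 96 hours, 37 C in 5% CO2. Growth inhibition scored as decreased luciferase luminescence.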
# HCV inh – qHTS Assay for Inhibitors of Hepatitis C Virus (HCV). Huh7.5.1 HCVcc-Cre infection, luciferase reporter, 44 h. Potency, µM (titrated, usually from 41.8 µM), for inactives: at the top dose activity change, negative = inhibition, hits mostly inhibitors. 340,000 compounds, 3.4% hits. AID 651820, 2012; note: potency is the fitted concentration of half-maximal effect; % is set by controls: 0 for no effect and ±100 for the full control effect
#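 Cells seeded at 1,000/well and cultured 4 h, then compounds added followed by HCVcc-Cre virus (~0.5 moi). After 44 h further culture, luciferase substrate was added, plates held 15 min at room temperature, and luminescence read for 15 sec.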
# Pf growth 48h – Primary qHTS for delayed death inhibitors of the malarial parasite plastid, 48 hour incubation; P. falciparum luciferase growth in erythrocytes, 48 h; Potency, µM (titrated, usually from 28.7 µM), for inactives: at the highest dose activity change, negative = inhibition, actives largely listed as inhibitors; 310,000 compounds, 5.9% hits; AID 504832, 2011; note: potency is the fitted concentration of half-maximal effect; % is set by controls: 0 for no effect and ±100 for the full control effect
#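 A one-generation exposure of luciferase-tagged malaria parasites in RPMI 1640/Albumax erythrocyte culture, 37 C and 5% CO2. Inhibition is inferred from decreased luminescence after adding detection reagent.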
# * hit, by the source's call; ? = inconclusive; nt = not tested or not shown; [ ] = remark or other dose. Shown are actives, neighbours in structure and some others; about 15% of the full set was active somewhere. Unless noted, calls come from the whole dose curve; as a rule, active = well fitted curve in the direction sought with a large enough effect; inconclusive = small, poorly fitted or top-dose-only effect, or another doubt; inactive = no such curve, though single readings can be large; an effect the other way counts as inactive or inconclusive.
SMILES,Sm TGR block,HCMV antiviral,SARS PLpro yeast,Pf growth 96h,HCV inh,Pf growth 48h
COc1cccc(CNCCc2cccc(F)c2)c1OC,?,-3,0%,4.1µM*,7%,-17%
COc1ccc(OCC(=O)Nc2ccc3nc(C)sc3c2)cc1,1%,?,0%,0%,-21%,-10%
O=C(CSCc1cnn(-c2ccccc2)c1-n1cccc1)NCc1cccs1,0%,-39,-15%,4.7µM*,-30%,nt
COc1ccc(NC(=O)N(C)C[C@@H]2OCCCC[C@@H](C)Oc3ccc(NS(C)(=O)=O)cc3C(=O)N([C@H](C)CO)C[C@@H]2C)cc1,nt,-23,nt,nt,nt,nt
Cc1ccc(-c2csc3nc4ccc(C(=O)NCCO)cc4c(=O)n23)cc1,5%,-90*,3%,-19%,-23%[8.37 µM],-20%
CC1=CC(C)(C)[N+](C)(C)c2ccccc21,-7%,-38,1%,139%,7%,?
Cc1ccc(C(=O)NCCN2C3=NC[C@H](Cc4ccc(O)cc4)N3C[C@H]2Cc2ccc(O)cc2)cc1Br,3%,-11,0%,2.9µM*,-7%[8.37 µM],4.1µM*
c1ccc(-c2nnc3sc(CN4CCc5ccccc54)cn23)cc1,-24%,65,-62%,?,?,10µM*
Cc1cc(Nc2cccc(C(F)(F)F)c2)nc2ccc(NC(=O)c3cccnc3)cc12,10%,-107*,nt,nt,nt,nt
COc1ccc([C@H]2NC(=O)C[C@H]2C(=O)N2CCOCC2)cc1,nt,-15,nt,nt,nt,nt
COc1ccccc1C1CC(c2ccco2)=NN1S(C)(=O)=O (centres undefined),?,-3,-1%,11%,-3%,21%
CCc1ccc2ncc3c(-c4ccc(F)cc4)nn(CC(=O)NC4CCCCC4)c3c2c1,7%,2,nt,nt,nt,nt
O=C(CN1C(=O)NC(c2ccccc2)(c2ccccc2)C1=O)N1CCN(c2ccc(F)cc2)CC1,1%,-15,-3%,?,?,12µM*
CC(C)(C#N)NC(=O)C1CCCN1S(=O)(=O)c1ccc2ccccc2c1 (centres undefined),4%,71,3%,41%,?,-9%
Cc1cc(N)n2ncc(-c3ccccc3)c2n1,-21%,102,-8%,35%,?,nt
CCOc1ccc2nc3sc(C(=O)N4CCN(C)CC4)c(N)c3cc2c1,-18%,?,-5%,nt,11µM*,?
COc1ccc(C2=Nc3ccccc3NC(=O)C2N(CCc2ccccc2)C(=O)c2cccs2)cc1 (centres undefined),nt,-4,nt,nt,nt,nt
O=C(NCc1ccco1)c1ccccc1-c1ccccc1,?,-80*,3%,-17%,-4%,nt
O=C(CCCSc1ccccc1)Nc1nc(-c2ccco2)c(-c2ccco2)s1,?,25,-4%,0%,?,36%
O=C(NC(=S)NCc1ccc(F)cc1)c1ccccc1,18µM*,?,20%,27%,-7%,5%
N#Cc1c(-c2ccc3c(c2)OCO3)csc1N,2%,5,-13%,34%,8.9µM*,54%
